Where a name gives a salt, the structure may show the parent alone.
Experiments:
[1] = test system: Vero E6 infected with SARS-CoV-2; test: morphology score (similarity to uninfected cells); higher = more like uninfected cells; conditions: 24 h
[2] = test system: Vero E6 infected with SARS-CoV-2; test: SARS-CoV-2 infection rate relative to infected DMSO; higher = more infection, active = 60 or less; conditions: 24 h

Row | SMILES | morphology score [1] | SARS-CoV-2 infection rate [2]
1 | CC(C)C[C@@H](C=O)NC(=O)[C@H](CC(C)C)NC(=O)[C@H](CC(C)C)NC(=O)OCc1ccccc1 (10 µM) | 0.514 | 66% (inactive)
2 | CCCC[C@H](NC(=O)[C@@H]1[C@@H]2[C@H](CN1C(=O)[C@@H](NC(=O)NC1(CS(=O)(=O)C(C)(C)C)CCCCC1)C(C)(C)C)C2(C)C)C(=O)C(=O)NC1CC1 [narlaprevir] (10 µM) | 0.157 | 111% (inactive)
3 | O=C(c1cccc(Cl)c1F)N1CCN(Cc2cccc(Nc3nccs3)n2)CC1 (0.833333 µM) | 0.202 | 107% (inactive)
4 | O=C(O)C1=CO[C@@H](O[C@@H]2O[C@H](CO)[C@@H](O)[C@H](O)[C@H]2O)[C@@H]2C(CO)=CC[C@H]12 [Geniposidic acid] (10 µM) | -0.163 | 114% (inactive)
5 | COc1ccc(S(=O)(=O)N2CCCN(S(=O)(=O)c3ccc(OC)c(OC)c3)CC2)cc1OC (10 µM) | 0.209 | 106% (inactive)
6 | c1cc(-c2cnn3cc(-c4ccc(N5CCNCC5)cc4)cnc23)c2cccnc2c1 (0.833333 µM) | -0.148 | 103% (inactive)
7 | CNC(=O)CN(CCN(CCN(CC(=O)[O-])CC(=O)NC)CC(=O)[O-])CC(=O)[O-].[Gd+3] [gadodiamide] (10 µM) | -0.0219 | 103% (inactive)
8 | CCN(CC)Cc1ccc2cc(COC(=O)Nc3ccc(C(=O)NO)cc3)ccc2c1 [givinostat] (10 µM) | -0.215 | 112% (inactive)
9 | CC(O)c1cc(C(=O)N[C@@H](C)Cn2ccc(-c3ccc(C#N)c(Cl)c3)n2)n[nH]1 (some centres not stated) (10 µM) | 0.201 | 106% (inactive)
10 | O/N=C/c1cc[n+](COC[n+]2ccc(/C=N/O)cc2)cc1 [obidoxime] (10 µM) | -0.0437 | 108% (inactive)
11 | N=c1ccn2c(n1)O[C@H]1[C@H](O)[C@@H](CO)O[C@H]12 [Cyclocytidine HCl] (0.833333 µM) | -0.127 | 114% (inactive)
12 | O=C(/C=C/c1ccc(O)c(O)c1)OCCc1ccccc1 [caffeic-acid-phenethyl-ester] (10 µM) | -0.0125 | 79% (inactive)
13 | COCCCC/C(=N\OCCN)c1ccc(C(F)(F)F)cc1 [fluvoxamine] (10 µM) | 0.0586 | 90% (inactive)
14 | CCN1CCC[C@H]1CNC(=O)c1c(OC)ccc(Br)c1OC [remoxipride] (10 µM) | 0.159 | 98.5% (inactive)
15 | CCc1cccc(N(C)C(=N)Nc2cccc3ccccc23)c1 [aptiganel] (10 µM) | 0.0916 | 104% (inactive)
16 | CC1(COc2ccc3c(c2)ncn3-c2ccc3cccc(N4CCC(N)CC4)c3n2)COC1 [crenolanib] (0.833333 µM) | -0.0592 | 99.5% (inactive)
17 | COC(=O)N[C@H](C(=O)N1CC2(CC2)C[C@H]1c1nc(-c2ccc3c(c2)C(F)(F)c2cc(-c4ccc5[nH]c([C@@H]6[C@H]7CC[C@H](C7)N6C(=O)[C@@H](NC(=O)OC)C(C)C)nc5c4)ccc2-3)c[nH]1)C(C)C [ledipasvir] (10 µM) | 0.191 | 99.5% (inactive)
18 | CC(C)[C@H](NS(=O)(=O)c1ccc(-c2ccc(Br)cc2)cc1)C(=O)O (10 µM) | -0.0577 | 107% (inactive)
19 | CCOC(=O)c1ccccc1OC(N)=O [ethyl-2-(carbamoyloxy)benzoate] (10 µM) | -0.102 | 108% (inactive)
20 | CC(C)c1cc(C(C)C)c(CC(=O)NS(=O)(=O)Oc2c(C(C)C)cccc2C(C)C)c(C(C)C)c1 [avasimibe] (10 µM) | 0.0222 | 110% (inactive)
21 | CCS(=O)(=O)N1CC(CC#N)(n2cc(-c3ncnc4[nH]ccc34)cn2)C1 [baricitinib] (10 µM) | 0.418 | 112% (inactive)
22 | O=C(O)CCNC(=O)c1ccccc1 [betamipron] (10 µM) | 0.00831 | 118% (inactive)
23 | COc1ccc(/C=C2\CCCN=C2c2cccnc2)c(OC)c1 (10 µM) | 0.517 | 87% (inactive)
24 | CCCCCCNC(=O)n1cc(F)c(=O)[nH]c1=O [Carmofur] (0.833333 µM) | 0.222 | 106% (inactive)
25 | Cc1ccc(/C=N/NC(=O)c2ccccc2Oc2ccccc2)o1 (10 µM) | 0.268 | 82.5% (inactive)
26 | O=C(CCCl)NCc1ccccc1 [beclamide] (10 µM) | 0.278 | 97.5% (inactive)
